CapD inh – inhibitors of Bacillus anthracis CapD enzyme; AID 492967; 140,000 compounds, 0.23% hits; z-score (concentration not given with the values); purified CapD enzyme, fluorescence intensity read-out; hits give low values; in the data active = z-score mostly below about -2.9, no sharp cut-off; inactive = mostly above about -1.9
Starred values were filed as active, the others as inactive. This is one part of a sample in which hits are shown more often than they occur.

SMILES	CapD inh
COC(=O)/C(C#N)=C/c1ccc(C)o1	-1.42
Cc1sc(-c2ccc(Cl)cc2)nc1CC(=O)N1CCC(C#N)(c2ccccc2)CC1	35.7
CC1CN(CCCOc2ccc(C(C)(C)C)cc2)CC(C)O1 (centres undefined)	-0.1
COC(=O)c1ccc(NC(C)C)c([N+](=O)[O-])c1	-0.325
O=S1(=O)c2cccc3cccc(c23)N1Cc1ccccn1	24.3
Clc1cnc(-n2cccc2)nc1	-0.325
CN(C)/N=C/c1ccc([N+](=O)[O-])o1	-4.4*
O=C(c1cccc(Cl)c1Cl)N1CCOCC1	0.145
COc1ccc(-c2nc3c(sc(=S)n3-c3ccccc3)c(=O)[nH]2)cc1	0.71
CCOC(=O)/C(C#N)=C/Nc1ccc2c(c1)OCO2	-0.6
COc1ccc([S+]2CCCCC2)cc1	-4.91*
CC1=NN(c2cccc(S(N)(=O)=O)c2)C(=O)C1	-0.935
CSC1=C(C#N)C(=C(C#N)C#N)NC(C)=N1	-4.51*
O=C(c1ccco1)N1CCN(C(=O)c2ccc(COc3ccc4c(c3)CCC4)o2)CC1	-0.205
Cc1ccn(CCC(=O)NCCc2ccccc2)n1	-2.63
CC1(C)CC(=O)C(C(=S)Nc2ccccc2)C(=O)C1	-0.09
CCc1ccc(C2=CC(=O)C=CC2=O)cc1	-0.415
COc1cccc2cc(-c3nc4ccccc4[nH]3)c(=N)oc12	0.735
O=C(c1ccc(F)cc1)c1cc2ccc(O)cc2oc1=O	-6.37*
N#CC(C#N)=NNc1ccccc1C(N)=O	-5.96*
Cc1snc(S(=O)(=O)/C(C#N)=N/Nc2cccc(C(F)(F)F)c2)c1C#N	-2.46
Cc1ccc(-c2noc(C3CCN(S(=O)(=O)c4ccc(Cl)cc4)CC3)n2)cc1	-0.64
Cc1ccc(-c2cccc(=O)o2)cc1	-3.96*
COc1cc(/C=C2\C(=O)NC(=S)N(c3ccc(Cl)cc3)C2=O)cc([N+](=O)[O-])c1O	-2.81
CC(=O)SC(CC(=O)O)c1nc2ccccc2s1 (centres undefined)	-5.55*
SMILES	CapD inh
CC(SC1=NCCS1)C(=O)Nc1nnc(-c2ccc(F)cc2)s1 (centres undefined)	-0.045
O=C(c1cccnc1)N(Cc1ccccc1)C1(C(=O)Nc2ccccc2)CCCCC1	0.53
Cc1oncc1C(=O)Nc1ccc(C(F)(F)F)cc1	-0.2
O=C(NCc1csc(-c2cccs2)n1)c1ccno1	37.8
S=C(N/N=C\c1ccco1)Nc1ccccc1	-3.3
O=C(CSc1nnc(-c2ccco2)c(-c2ccco2)n1)Nc1ccc(C(=O)O)cc1	-10.9*
O=C1CC(c2ccccc2)CC(O)=C1C=NCc1ccncc1 (centres undefined)	-0.755
O=C(O)c1ccc(Br)o1	-1.11
Cc1cc(C)n(-c2ccc(S(N)(=O)=O)cc2)n1	0.555
COc1cc(C=C2C(=O)N(C)C(=O)N(C)C2=O)ccc1OC(=O)c1cc(F)c(F)cc1Cl	0.1
COc1ccc(N2C(=O)c3ccc(Oc4ccccc4)cc3C2=O)cc1	-0.675
CNC(=O)c1sc(=S)n(-c2ccccc2)c1N	-2.59
O=C1NCC(=Nc2ccccc2)C(=O)N1	0.245
COc1ccccc1C(=O)ON1C(=O)CCC1=O	-5.52*
O=C1Nc2ccccc2/C1=C/c1cn[nH]c1-c1ccccc1	-2.78
O=C(O)c1cc2ccc(O)cc2oc1=O	90.1
COC(=O)CN1C(c2cccc(Cl)c2)=Nc2ccc(Br)cc2C1c1ccccc1 (centres undefined)	-0.33
O=C(O)c1ccc2c(c1)C1C=CCC1C(c1ccc(Br)cc1)N2 (centres undefined)	-1.35
O=C(O)C1Nc2ccccc2C2C=CCC12 (centres undefined)	-8.75*
O=C1NC(=S)N(c2ccc(Br)cc2)C(=O)/C1=C/c1cccn1-c1ccccc1	-0.31
C=CCn1c(O)c(C=Nc2ccccc2)sc1=S	-2.69
c1ccc2c(c1)sc1ccccc12	-10.1*
Clc1cccc(Cl)c1-c1noc(-c2ccno2)n1	-0.275
CN(C)/C=C/C=C/c1cc(=O)cc(/C=C/C=C/N(C)C)o1	-14.6*
CCOC(=O)C1=C(N)Oc2c(c(=O)oc3ccccc23)C1c1c(F)cccc1Cl (centres undefined)	-0.18
SMILES	CapD inh
O=C(CCc1c[nH]c2ccccc12)Nn1c(SCc2cc(=O)n3ccccc3n2)nc2ccccc2c1=O	16
Fc1ccc(Nc2nc3nonc3nc2Nc2ccc(F)cc2F)c(F)c1	-1.23
O=c1cc(O)c2sc3nc(-c4ccco4)cc(C(F)(F)F)c3c2[nH]1	-6.23*
Cc1cc(NS(=O)(=O)c2ccc(N=Cc3ccccc3O)cc2)no1	2.15
S=c1[nH]nc(-c2cccnc2)n1/N=C/C=C/c1ccco1	-2.51
CCn1c(=NC(=O)c2ccc(S(=O)(=O)N3CCCC3)cc2)sc2c3ccccc3ccc21	-0.77
CCCC(C(=O)NCc1ccccn1)N1Cc2ccccc2C1=O (centres undefined)	-1.33
CCOC(=O)c1cc2ccccc2cc1O	-0.5
CCOC(=O)c1ccc(Oc2nc(N(C)C)nc(N(C)C)n2)cc1	0.345
CC1=NN(c2ccc(C(=O)NCc3ccc(N(C)C)cc3)cc2)C(=O)C1	-1.06
O=C(O)CCCC(=O)Nc1cccc2ccccc12	0.33
O=c1c2nccnc2nc(SCc2ccc(F)cc2)n1Cc1ccccc1	-0.305
CC(C)(C)CCNS(=O)(=O)c1ccc(Br)cc1	0.26
CCOC(=O)N1CCN(C(=O)CC2c3ccccc3Oc3ccccc32)CC1	-0.3
O=C(O)c1cccc(-c2ccc(/C=C3/SC(=O)N(c4ccccc4)C3=O)o2)c1	18.1
CC(=O)Nc1cccc2nc(C)sc12	-0.095
CCOC(=O)c1sc2nc(C)nc(N3CCCCC3CC)c2c1C (centres undefined)	3.52
O=c1oc(-c2cccs2)nc2ccccc12	-0.025
CC(=O)Oc1ccc(C2Nc3c(C(=O)c4ccccc4)cc(Cl)cc3C3C=CCC32)cc1 (centres undefined)	-0.005
COc1ccc(/C=C2/CC(C(C)(C)C)C/C(=C\c3ccc(OC)cc3OC)C2=O)c(OC)c1 (centres undefined)	0.63
CCN(CC)C(=O)c1cccc2c1C(=O)c1ccccc1-2	0.185
Cc1ccccc1N1CCN(C(=O)OCCCCCc2ccccc2)CC1	-1.12
NCCSc1sc(=S)sc1SCCN	-0.58
O=C(Nc1ccccc1)c1ccc(Br)cc1	-0.42
O=C(CSc1nc2[nH]ncc2c(=O)n1-c1ccc(Br)cc1)Nc1ccc2c(c1)OCCO2	0.875
SMILES	CapD inh
O=C(/C=C/c1ccco1)/C=C/c1ccco1	0.035
COc1c(C#N)sc2ccccc12	-0.385
COc1nc(-c2ccccc2)cc(C(F)(F)F)n1	0.125
O=C1NC(=S)N(c2ccccc2)C(=O)/C1=C\c1ccoc1	-5.73*
CCOC(=O)c1nc2ccccc2n(C(C)=O)c1=O	-6.62*
CCOc1cc(/C=C2/SC(=S)N(C(CCC(=O)O)C(=O)O)C2=O)ccc1O (centres undefined)	-3.01
O=C(NN1S(=O)(=O)c2ccccc2S1(=O)=O)c1ccco1	-5.7*
CC1=C(C(=O)Nc2ccccc2)C(c2ccc(F)cc2)n2ncnc2N1 (centres undefined)	-0.42
